Source: publication PMC7862700, “An all-to-all approach to the identification of sequence-specific readers for epigenetic DNA modifications on cytosine”

Assays:
Test in all cases: DAPPL (digital affinity profiling via proximity ligation, sequencing); 10 mM Tris-HCl pH 7.5, 50 mM NaCl, 1 mM DTT, 4% glycerol, room temperature, 30 min; GST-TFs on glutathione beads, 16-mer random dsDNA library, 0.1% formaldehyde crosslink after washing; high values mean tight binding
Conditions in all cases: protein: recombinant; tags: N-terminal GST; dsDNA, one strand shown
[1] = target: T1, FEV (Homo sapiens, UniProt Q99581 1-238)
T1 sequence: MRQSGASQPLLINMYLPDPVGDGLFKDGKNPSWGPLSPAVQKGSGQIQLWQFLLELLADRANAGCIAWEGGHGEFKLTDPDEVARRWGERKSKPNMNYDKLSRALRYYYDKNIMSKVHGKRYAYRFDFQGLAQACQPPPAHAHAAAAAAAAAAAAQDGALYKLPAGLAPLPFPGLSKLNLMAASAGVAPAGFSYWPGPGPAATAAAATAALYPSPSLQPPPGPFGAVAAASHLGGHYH
Procedure, shortened: (§1)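 Sequencing on an Illumina NextSeq500 followed washing, crosslinking with 0.1% formaldehyde, proximity ligation (BsaI/T4 ligase, 1 h, 37 °C) and PCR amplification of pools that had been incubated for 30 min at room temperature with 200 nmole of a random double-stranded 16-mer DNA library in Tris/NaCl/DTT/glycerol buffer. Each pool held DNA-barcoded human transcription factors, expressed in yeast as GST fusions and captured on glutathione beads, plus a tag-only sample. Binding signal is a hexamer's read frequency for a factor divided by its frequency in the tag-only sample.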

[2] = target: ETV5 (Homo sapiens, UniProt P41161 1-510)
Procedure, shortened: as §1

[3] = target: T2, SPIC (Homo sapiens, UniProt Q8N5J4 1-248)
T2 sequence: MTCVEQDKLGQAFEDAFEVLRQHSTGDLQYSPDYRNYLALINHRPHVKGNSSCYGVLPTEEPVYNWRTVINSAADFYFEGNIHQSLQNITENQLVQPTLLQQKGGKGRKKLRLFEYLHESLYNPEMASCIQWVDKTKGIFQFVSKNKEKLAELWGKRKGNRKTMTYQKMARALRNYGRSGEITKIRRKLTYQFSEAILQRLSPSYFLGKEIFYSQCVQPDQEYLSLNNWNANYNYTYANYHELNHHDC
Procedure, shortened: as §1

[4] = target: ELF4 (Homo sapiens, UniProt Q99607 1-663)
Procedure, shortened: as §1

[5] = target: T3, ELK4 (Homo sapiens, UniProt P28324-2 1-405)
T3 sequence: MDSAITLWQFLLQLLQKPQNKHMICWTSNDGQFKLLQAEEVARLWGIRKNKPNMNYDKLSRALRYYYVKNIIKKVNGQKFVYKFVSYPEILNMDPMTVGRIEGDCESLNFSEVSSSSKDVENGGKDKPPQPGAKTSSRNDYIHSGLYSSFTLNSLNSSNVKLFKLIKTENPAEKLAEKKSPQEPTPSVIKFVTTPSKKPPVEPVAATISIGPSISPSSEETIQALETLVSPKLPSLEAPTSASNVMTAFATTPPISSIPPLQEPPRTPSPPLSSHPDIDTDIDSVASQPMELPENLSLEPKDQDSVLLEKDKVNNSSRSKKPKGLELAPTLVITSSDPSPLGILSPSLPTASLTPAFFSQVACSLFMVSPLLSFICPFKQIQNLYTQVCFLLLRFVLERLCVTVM
Procedure, shortened: as §1

[6] = target: T4, ETV2 (Homo sapiens, UniProt O00321 1-342)
T4 sequence: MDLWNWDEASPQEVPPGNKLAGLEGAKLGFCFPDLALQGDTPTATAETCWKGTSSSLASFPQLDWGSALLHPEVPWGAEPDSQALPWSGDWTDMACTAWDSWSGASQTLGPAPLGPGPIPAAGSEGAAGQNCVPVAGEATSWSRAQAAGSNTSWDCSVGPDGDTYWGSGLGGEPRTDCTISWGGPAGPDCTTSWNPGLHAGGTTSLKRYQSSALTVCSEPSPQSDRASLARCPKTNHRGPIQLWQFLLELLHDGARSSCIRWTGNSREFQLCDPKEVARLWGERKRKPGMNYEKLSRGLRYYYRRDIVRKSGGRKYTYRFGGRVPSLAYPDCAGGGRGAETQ
Procedure, shortened: as §1

[7] = target: CRX (Homo sapiens, UniProt O43186 1-299)
Procedure, shortened: as §1

[8] = target: ETV1 (Homo sapiens, UniProt P50549 1-477)
Procedure, shortened: as §1

[9] = target: T5, ETV3L (Homo sapiens, UniProt Q6ZN32 1-361)
T5 sequence: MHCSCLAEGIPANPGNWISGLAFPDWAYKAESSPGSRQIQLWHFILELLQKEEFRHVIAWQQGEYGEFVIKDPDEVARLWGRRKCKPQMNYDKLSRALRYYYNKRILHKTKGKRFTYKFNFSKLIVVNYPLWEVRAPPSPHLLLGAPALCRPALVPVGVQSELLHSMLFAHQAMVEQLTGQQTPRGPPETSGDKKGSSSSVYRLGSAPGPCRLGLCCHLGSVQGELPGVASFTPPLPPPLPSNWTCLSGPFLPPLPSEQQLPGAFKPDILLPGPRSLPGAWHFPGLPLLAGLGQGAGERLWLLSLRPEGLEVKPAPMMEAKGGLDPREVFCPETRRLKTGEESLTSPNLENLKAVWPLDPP
Procedure, shortened: as §1

[10] = target: T6, ETS2 (Homo sapiens, UniProt P15036 1-469)
T6 sequence: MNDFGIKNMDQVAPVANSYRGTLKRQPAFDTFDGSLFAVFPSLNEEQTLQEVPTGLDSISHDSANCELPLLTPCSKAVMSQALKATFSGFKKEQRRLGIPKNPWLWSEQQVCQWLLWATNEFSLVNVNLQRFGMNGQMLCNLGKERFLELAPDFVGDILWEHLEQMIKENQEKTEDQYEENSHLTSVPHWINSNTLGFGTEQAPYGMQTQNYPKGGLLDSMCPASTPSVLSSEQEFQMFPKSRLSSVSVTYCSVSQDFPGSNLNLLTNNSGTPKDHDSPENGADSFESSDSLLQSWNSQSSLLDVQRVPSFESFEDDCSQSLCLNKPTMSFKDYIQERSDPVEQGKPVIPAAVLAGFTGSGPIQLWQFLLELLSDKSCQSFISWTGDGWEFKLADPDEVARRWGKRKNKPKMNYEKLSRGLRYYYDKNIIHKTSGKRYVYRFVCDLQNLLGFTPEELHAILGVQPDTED
Procedure, shortened: as §1

[11] = target: T7, SPDEF (Homo sapiens, UniProt O95238 1-335)
T7 sequence: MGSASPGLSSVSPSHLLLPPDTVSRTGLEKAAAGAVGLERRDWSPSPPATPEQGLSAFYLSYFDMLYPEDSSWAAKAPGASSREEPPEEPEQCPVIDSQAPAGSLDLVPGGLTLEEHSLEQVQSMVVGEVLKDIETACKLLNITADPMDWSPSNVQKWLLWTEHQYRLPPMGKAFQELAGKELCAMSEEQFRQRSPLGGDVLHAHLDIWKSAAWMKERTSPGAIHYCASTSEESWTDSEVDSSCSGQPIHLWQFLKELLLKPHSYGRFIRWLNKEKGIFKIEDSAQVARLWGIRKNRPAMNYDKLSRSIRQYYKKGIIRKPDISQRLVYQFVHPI
Procedure, shortened: as §1

[12] = target: T8, ETV7 (Homo sapiens, UniProt Q9Y603 1-341)
T8 sequence: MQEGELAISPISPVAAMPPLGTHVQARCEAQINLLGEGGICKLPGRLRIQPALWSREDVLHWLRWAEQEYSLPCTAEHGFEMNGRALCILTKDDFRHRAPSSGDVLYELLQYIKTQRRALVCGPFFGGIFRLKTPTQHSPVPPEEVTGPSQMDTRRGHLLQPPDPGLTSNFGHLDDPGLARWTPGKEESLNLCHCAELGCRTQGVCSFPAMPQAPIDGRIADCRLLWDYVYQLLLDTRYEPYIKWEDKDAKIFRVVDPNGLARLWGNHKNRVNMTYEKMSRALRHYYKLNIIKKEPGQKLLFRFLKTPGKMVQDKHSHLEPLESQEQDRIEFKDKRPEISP
Procedure, shortened: as §1

[13] = target: T9, ETV3 (Homo sapiens, UniProt P41162-2 1-143)
T9 sequence: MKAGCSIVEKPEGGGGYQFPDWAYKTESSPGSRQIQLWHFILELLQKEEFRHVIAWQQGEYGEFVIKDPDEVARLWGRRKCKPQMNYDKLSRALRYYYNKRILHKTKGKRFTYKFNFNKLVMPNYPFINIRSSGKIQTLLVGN
Procedure, shortened: as §1

[14] = target: T10, ELF3 (Homo sapiens, UniProt P78545 1-371)
T10 sequence: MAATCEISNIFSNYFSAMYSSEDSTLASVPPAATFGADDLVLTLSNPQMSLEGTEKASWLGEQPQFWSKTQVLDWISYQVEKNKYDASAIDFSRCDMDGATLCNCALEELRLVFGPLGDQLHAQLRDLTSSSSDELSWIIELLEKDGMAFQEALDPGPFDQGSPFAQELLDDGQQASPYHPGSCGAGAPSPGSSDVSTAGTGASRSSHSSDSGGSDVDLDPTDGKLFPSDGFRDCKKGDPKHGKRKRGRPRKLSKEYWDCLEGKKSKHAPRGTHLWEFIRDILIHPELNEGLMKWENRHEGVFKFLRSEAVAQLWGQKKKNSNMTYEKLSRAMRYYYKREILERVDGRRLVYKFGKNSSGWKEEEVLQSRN
Procedure, shortened: as §1

[15] = target: T11, ERF (Homo sapiens, UniProt P50548 1-548)
T11 sequence: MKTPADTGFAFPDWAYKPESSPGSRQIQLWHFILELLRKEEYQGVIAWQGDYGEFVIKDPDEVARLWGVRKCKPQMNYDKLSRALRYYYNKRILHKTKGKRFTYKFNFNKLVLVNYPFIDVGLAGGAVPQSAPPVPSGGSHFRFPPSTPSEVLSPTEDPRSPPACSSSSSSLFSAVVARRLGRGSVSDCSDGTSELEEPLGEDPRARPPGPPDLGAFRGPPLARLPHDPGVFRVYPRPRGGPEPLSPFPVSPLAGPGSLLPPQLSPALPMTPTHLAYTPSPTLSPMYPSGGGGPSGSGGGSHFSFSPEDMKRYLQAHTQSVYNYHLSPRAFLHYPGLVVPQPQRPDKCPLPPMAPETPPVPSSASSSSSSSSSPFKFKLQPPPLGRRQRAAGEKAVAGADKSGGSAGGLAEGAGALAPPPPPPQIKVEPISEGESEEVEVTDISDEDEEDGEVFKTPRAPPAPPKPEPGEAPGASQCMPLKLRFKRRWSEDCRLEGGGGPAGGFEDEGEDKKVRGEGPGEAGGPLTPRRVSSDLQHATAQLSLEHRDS
Procedure, shortened: as §1

[16] = target: T12, ELF5 (Homo sapiens, UniProt Q9UKW6-2 1-255)
T12 sequence: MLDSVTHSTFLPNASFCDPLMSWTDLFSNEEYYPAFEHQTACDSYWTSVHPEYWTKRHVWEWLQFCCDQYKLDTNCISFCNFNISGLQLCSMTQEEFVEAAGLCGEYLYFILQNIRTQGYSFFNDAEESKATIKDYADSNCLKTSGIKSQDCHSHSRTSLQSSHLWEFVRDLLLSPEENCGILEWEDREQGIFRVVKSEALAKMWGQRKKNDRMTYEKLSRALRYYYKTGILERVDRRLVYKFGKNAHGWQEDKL
Procedure, shortened: as §1

[17] = target: ETV6 (Homo sapiens, UniProt P41212 1-452)
Procedure, shortened: as §1

Sequence of ETV1 (P50549 whole entry): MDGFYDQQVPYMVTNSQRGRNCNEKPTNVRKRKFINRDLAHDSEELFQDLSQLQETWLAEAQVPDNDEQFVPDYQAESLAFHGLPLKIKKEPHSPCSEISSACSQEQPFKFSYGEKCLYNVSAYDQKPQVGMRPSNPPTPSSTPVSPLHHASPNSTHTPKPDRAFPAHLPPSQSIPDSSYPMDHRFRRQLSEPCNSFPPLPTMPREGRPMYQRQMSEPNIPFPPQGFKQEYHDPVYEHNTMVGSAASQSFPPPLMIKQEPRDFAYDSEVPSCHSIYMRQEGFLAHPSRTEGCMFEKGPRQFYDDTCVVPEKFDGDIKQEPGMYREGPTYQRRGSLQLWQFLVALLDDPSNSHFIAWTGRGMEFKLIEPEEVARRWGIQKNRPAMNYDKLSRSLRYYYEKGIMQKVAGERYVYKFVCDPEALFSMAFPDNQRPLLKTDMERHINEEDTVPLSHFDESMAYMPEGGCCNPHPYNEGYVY
Sequence of ELF4 (Q99607 whole entry): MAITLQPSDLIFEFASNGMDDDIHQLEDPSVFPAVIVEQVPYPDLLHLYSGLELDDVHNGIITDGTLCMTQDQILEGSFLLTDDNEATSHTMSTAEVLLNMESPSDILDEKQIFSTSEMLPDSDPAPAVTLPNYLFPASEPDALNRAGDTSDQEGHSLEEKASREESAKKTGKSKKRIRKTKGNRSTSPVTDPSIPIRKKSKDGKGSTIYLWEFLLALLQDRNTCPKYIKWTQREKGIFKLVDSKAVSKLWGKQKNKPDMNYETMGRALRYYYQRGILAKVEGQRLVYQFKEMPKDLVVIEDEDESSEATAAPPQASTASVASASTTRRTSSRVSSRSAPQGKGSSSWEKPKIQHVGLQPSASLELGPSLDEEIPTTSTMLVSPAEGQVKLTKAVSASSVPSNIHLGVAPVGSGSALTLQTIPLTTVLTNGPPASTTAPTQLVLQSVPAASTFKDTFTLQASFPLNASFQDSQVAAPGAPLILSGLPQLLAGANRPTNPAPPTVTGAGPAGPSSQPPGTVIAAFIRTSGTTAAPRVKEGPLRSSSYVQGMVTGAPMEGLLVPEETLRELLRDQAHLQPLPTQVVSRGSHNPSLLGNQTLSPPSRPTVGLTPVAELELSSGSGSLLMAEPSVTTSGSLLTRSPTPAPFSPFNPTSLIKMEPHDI
Sequence of ETV5 (P41161 whole entry): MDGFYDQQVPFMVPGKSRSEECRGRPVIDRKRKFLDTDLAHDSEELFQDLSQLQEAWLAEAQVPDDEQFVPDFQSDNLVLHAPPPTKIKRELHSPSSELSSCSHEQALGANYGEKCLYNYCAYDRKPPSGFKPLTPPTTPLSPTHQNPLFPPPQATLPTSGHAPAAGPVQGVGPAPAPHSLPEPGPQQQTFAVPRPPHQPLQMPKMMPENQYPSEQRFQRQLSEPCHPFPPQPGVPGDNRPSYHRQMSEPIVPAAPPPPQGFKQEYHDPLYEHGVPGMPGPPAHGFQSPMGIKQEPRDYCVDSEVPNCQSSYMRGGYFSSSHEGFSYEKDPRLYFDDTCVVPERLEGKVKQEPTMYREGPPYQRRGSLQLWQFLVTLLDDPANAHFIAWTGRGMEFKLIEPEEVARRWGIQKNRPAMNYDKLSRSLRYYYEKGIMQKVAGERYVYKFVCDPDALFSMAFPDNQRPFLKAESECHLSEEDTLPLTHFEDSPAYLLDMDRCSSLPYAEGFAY
Sequence of ETV6 (P41212 whole entry): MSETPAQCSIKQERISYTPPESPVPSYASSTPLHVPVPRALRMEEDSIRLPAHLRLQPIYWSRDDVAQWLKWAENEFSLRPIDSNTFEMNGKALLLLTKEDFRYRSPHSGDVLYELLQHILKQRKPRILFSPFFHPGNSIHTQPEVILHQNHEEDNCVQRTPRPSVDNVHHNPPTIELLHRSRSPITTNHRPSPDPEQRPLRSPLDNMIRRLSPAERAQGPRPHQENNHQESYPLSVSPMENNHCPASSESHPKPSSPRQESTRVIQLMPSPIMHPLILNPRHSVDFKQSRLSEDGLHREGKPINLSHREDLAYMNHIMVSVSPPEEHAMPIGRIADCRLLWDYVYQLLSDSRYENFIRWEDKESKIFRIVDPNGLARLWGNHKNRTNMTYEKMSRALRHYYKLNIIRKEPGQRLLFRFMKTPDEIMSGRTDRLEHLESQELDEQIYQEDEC
Sequence of CRX (O43186 whole entry): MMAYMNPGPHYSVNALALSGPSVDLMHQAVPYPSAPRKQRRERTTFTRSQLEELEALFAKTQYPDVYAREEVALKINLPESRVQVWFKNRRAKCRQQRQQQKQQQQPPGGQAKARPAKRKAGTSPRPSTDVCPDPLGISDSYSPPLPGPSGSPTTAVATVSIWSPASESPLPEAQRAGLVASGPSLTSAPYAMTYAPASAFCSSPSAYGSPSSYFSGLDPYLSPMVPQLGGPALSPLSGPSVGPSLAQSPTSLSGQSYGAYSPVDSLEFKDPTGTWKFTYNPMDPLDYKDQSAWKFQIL

Sequence	binding signal [1]	binding signal [2]	binding signal [3]	binding signal [4]	binding signal [5]	binding signal [6]	binding signal [7]	binding signal [8]	binding signal [9]	binding signal [10]	binding signal [11]	binding signal [12]	binding signal [13]	binding signal [14]	binding signal [15]	binding signal [16]	binding signal [17]
TCAACG	1.06 fold enrichment (6-mer frequency, TF over GST control)	1.12 fold enrichment (6-mer frequency, TF over GST control)	1.1 fold enrichment (6-mer frequency, TF over GST control)	1.11 fold enrichment (6-mer frequency, TF over GST control)	1.09 fold enrichment (6-mer frequency, TF over GST control)	1.18 fold enrichment (6-mer frequency, TF over GST control)	1.1 fold enrichment (6-mer frequency, TF over GST control)	1.15 fold enrichment (6-mer frequency, TF over GST control)	1.07 fold enrichment (6-mer frequency, TF over GST control)	1.13 fold enrichment (6-mer frequency, TF over GST control)	1.05 fold enrichment (6-mer frequency, TF over GST control)	1 fold enrichment (6-mer frequency, TF over GST control)	1.14 fold enrichment (6-mer frequency, TF over GST control)				
ATGTCA	1.03 fold enrichment (6-mer frequency, TF over GST control)	1.08 fold enrichment (6-mer frequency, TF over GST control)	1.21 fold enrichment (6-mer frequency, TF over GST control)	1.19 fold enrichment (6-mer frequency, TF over GST control)	1.14 fold enrichment (6-mer frequency, TF over GST control)			1.11 fold enrichment (6-mer frequency, TF over GST control)	1.2 fold enrichment (6-mer frequency, TF over GST control)	1.2 fold enrichment (6-mer frequency, TF over GST control)	1.1 fold enrichment (6-mer frequency, TF over GST control)	1.02 fold enrichment (6-mer frequency, TF over GST control)	1.12 fold enrichment (6-mer frequency, TF over GST control)	1.28 fold enrichment (6-mer frequency, TF over GST control)	1.2 fold enrichment (6-mer frequency, TF over GST control)	1.09 fold enrichment (6-mer frequency, TF over GST control)	1.11 fold enrichment (6-mer frequency, TF over GST control)
GCCAAT	1.03 fold enrichment (6-mer frequency, TF over GST control)	1.09 fold enrichment (6-mer frequency, TF over GST control)	1.05 fold enrichment (6-mer frequency, TF over GST control)	1.12 fold enrichment (6-mer frequency, TF over GST control)	1.01 fold enrichment (6-mer frequency, TF over GST control)			1.13 fold enrichment (6-mer frequency, TF over GST control)	1.05 fold enrichment (6-mer frequency, TF over GST control)	1.06 fold enrichment (6-mer frequency, TF over GST control)	1.07 fold enrichment (6-mer frequency, TF over GST control)	1.06 fold enrichment (6-mer frequency, TF over GST control)	1.1 fold enrichment (6-mer frequency, TF over GST control)	1.2 fold enrichment (6-mer frequency, TF over GST control)	1.11 fold enrichment (6-mer frequency, TF over GST control)		
GGTCCC	1.1 fold enrichment (6-mer frequency, TF over GST control)	1.13 fold enrichment (6-mer frequency, TF over GST control)	1.18 fold enrichment (6-mer frequency, TF over GST control)	1.16 fold enrichment (6-mer frequency, TF over GST control)	1.29 fold enrichment (6-mer frequency, TF over GST control)	1.16 fold enrichment (6-mer frequency, TF over GST control)		1.3 fold enrichment (6-mer frequency, TF over GST control)	1.25 fold enrichment (6-mer frequency, TF over GST control)	1.12 fold enrichment (6-mer frequency, TF over GST control)	1.29 fold enrichment (6-mer frequency, TF over GST control)	1.15 fold enrichment (6-mer frequency, TF over GST control)	1.2 fold enrichment (6-mer frequency, TF over GST control)		1.18 fold enrichment (6-mer frequency, TF over GST control)	1.13 fold enrichment (6-mer frequency, TF over GST control)	1.09 fold enrichment (6-mer frequency, TF over GST control)
